Test results as given in the supplement of paper PMC10338343.
± gives the standard deviation. In all, about 3,000 sequences were measured (“pre-steady-state target cleavage rate”: median about 0.0079, highest 2% from about 0.2 on). For the sample, the highest values were picked, then their nearest neighbours and some sequences at random.

Tested on: MILI (PIWIL2) piRISC loaded with piRNA #2 (26 nt)
Assay: pre-steady-state target cleavage rate (min^-1); MIWI and MILI are mouse PIWI proteins and EfPiwi is from a freshwater sponge; tags in brackets are library labels; higher = faster piRNA-guided slicing of the target
Details: guide: piRNA #2 5'p-UUAGGUAACCCAGUAGAUCCAGAGGA; auxiliary factor: 500 nM mouse GTSF1
Procedure: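 Cleave-'n-Seq: a library of target RNAs (target site embedded in constant flanks, ACAGCATTCCGCGTTAGTGATATCCG... 5' flank; DNA-blocked outside the site) at 0.1 nM was incubated with 1 nM active mouse MILI or MIWI piRISC (synthetic 5'-monophosphorylated piRNA guide) with or without 500 nM mouse GTSF1 at 33 °C for 1 min to 16 h. Uncleaved targets were sequenced and normalised to non-target controls, and the pooled three trials were fitted to a burst-and-steady-state model to give the pre-steady-state cleavage rate (min^-1; k3 is constrained to at most 1e-4). Sequence is the target site only; target names encode pairing extent (gX:gY) and contiguous / 1-mismatch / 2-mismatch / bulge geometry. Fits with R² ≤ 0 are excluded.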

Sequence	pre-steady-state target cleavage rate
CUUAACCUCUGGAUCUACGGGGUUACCUAA	0.0813 ± 0.012
CUUAUCCUCUGGUUCAACUGGGUUACCUAA	0.225 ± 0.063
CUUAUCCUCUGCAUCUACUGGGUUACCAAA	0.408 ± 0.12
CUUAACCUCUGGAACUACUGGGUAACCUAA	0.06 ± 0.024
CUUAUCCUCUGGUCUACUGGGUUACCUAA	0.983 ± 0.34
CUUAUCCUCUGGAUCUCCUGGGUUACCUAA	0.459 ± 0.18
CUUAAGCCCUGGAUCUACUGGGUUACCUAA	0.202 ± 0.041
CUUAUCCUCUGGAUACUACUGGGUUACCUAA	0.0816 ± 0.019
CUUAAGCUCUGGAUCUAGUGGGUUUCCUAA	0.0199 ± 0.0071
CUUAUCCUCUGGAUCUACUGGGUUCACCUAA	0.0872 ± 0.017
CUUAACCUCUGGUUCUACUGGGUAACCUAA	0.14 ± 0.044
CUUAUCCUCUGGAUCUACUGGGUUUCCUUA	0.413 ± 0.15
CUUAUCCUCUGGUUCUACUGGGUUAGCUAA	0.235 ± 0.069
CUUAUCCUCUGGAUGUACUGCGUUACCUAA	0.0106 ± 0.0045
CUUAUCCUCUGGAUCUAUGGGUUACCUAA	0.0334 ± 0.0086
CUUAAGGUCUGGAUCUACAGGGUUAGCUAA	0.0446 ± 0.012
CUUAUCCUCUGGAUCUACUGGGCUUACCUAA	0.0139 ± 0.005
CUUAAGGAGACCUAGUACUUGGUUACCUAA	< 0.0001
CUUAACCUCUGCAUCUACUGGGUUACGUAA	0.155 ± 0.069
CUUAAGCUCUGGAUUACUGGGUUACCUAA	0.0142 ± 0.0047
CUUAAGGAGACGAUCUACUGGGUUACCUAU [g2:g19:cont:t1U]	0.00667 ± 0.0036
CUUAUCCUCUGGAUCUACUGGGUUACGUAA	0.0586 ± 0.014
CUUAACCUCUUGGAUCUACUGGGUUACCUAA	0.245 ± 0.072
CUUAAGCUCUGGAUCUAAUGGGUUACCUAA	0.0186 ± 0.0042
CUUAACCUCUGCAUCUACUGGGUUUCCUAA	0.14 ± 0.059

Sequence	pre-steady-state target cleavage rate
CUUAAGGAGGGGAUCUACUGGGUUACCUAA	0.0293 ± 0.022
CUUAACCUCUGGUUCUACUGGGUUACGUAA	0.12 ± 0.043
CUUAAGGUCUGGAUCUACAGGGUUACCAAA	0.106 ± 0.017
CUUACCCUCUGGAUCUACUGGGUUACCUAA	0.11 ± 0.016
CUUAACGUCUGGAUCUACUGGGUUACCUUA	0.0827 ± 0.015
CUUAAGCUCUCCUUCUACUGGGUUACCUAA	0.0472 ± 0.016
CUUAAGGUGUGGAUCUACUGGGUUACCUUA	0.0353 ± 0.011
CUUAAGCUCUGGCUCUACUGGGUUACCUAA	0.163 ± 0.034
CUUAUCCUCUGGAUCUACUGGGUUUGCUAA	0.216 ± 0.041
CUUAAGCUCUGGUUCUACUGGGUUACCAAA	0.199 ± 0.063
CUUAACCUCUGGUUCUACUGGGUUUCCUAA	1.67 ± 0.98
CUUAAGCUCUGGAUCUACUGGGUUCACCUAA	0.0506 ± 0.017
CUUAACCUCUGGAUCAACUGGGUUUCCUAA	0.101 ± 0.038
CUUAUCCUCUGCAUCUACUGGGUUACCUAA	0.275 ± 0.056
CUUAAGGAGUGGAUCUACAGGGUUUCCUAA	0.056 ± 0.012
CUUAACCUCUGGACCUACUGGGUUACCUAA	0.0796 ± 0.023
CUUAUCCUCUGAUCUACUGGGUUACCUAA	0.123 ± 0.029
CUUAUCCUCUCGAUCUACUCGGUUACCUAA	0.0053 ± 0.0015
CUUAAGCACUGGUUCUACUGGGUUACCUAA	0.199 ± 0.043
CUUAUCCUCUGGAUCUACUGGGUUACCAA	0.123 ± 0.022
CUUAUCCUCUCGAUCUACUGGGAUACCUAA	0.0565 ± 0.013
CUUAACCUCUGGUUCAACUGGGUUACCUAA	0.117 ± 0.035
CUUAUCCUCUGGAACUACUGGGUUACCUAA	0.188 ± 0.042
CUUAUCCUCUGGAUCUACUGGGUUUCGUAA	0.171 ± 0.071
CUUAAGGAGAGGAAUCUACUGGGUUACCUAA	0.00399 ± 0.0036

Sequence	pre-steady-state target cleavage rate
CUUAACCUCUGGAACUUCUGGGUUACCUAA	0.103 ± 0.028
CUUAAGGAGUGGAUCUACUGGGUUACCGUAA	0.0155 ± 0.0079
CUUAAGCUCUGGAUCAACUGGGUUACCUUA	0.0336 ± 0.011
CUUAAGGAGUGGAUCUUCAGGGUUACCUAA	0.0231 ± 0.0065
CUUAACCUCAGCAUCUACUGGGUUACCUAA	0.111 ± 0.027
CUUAACCUCUGGAACUACUGGGUUACGUAA	0.118 ± 0.051
CUUAUCCUCUGGACCUACUGGGUUACCUAA	0.0996 ± 0.024
CUUAACCUCUGGAUUCUACUGGGUUACCUAA	0.273 ± 0.093
CUUAACCUCUGGUAUCUACUGGGUUACCUAA	0.584 ± 0.19
CUUAAGCUCUGGAUCAACUGGGUUUCCUAA	0.0481 ± 0.015
CUUAUCCUCACCAUCUACUGGGUUACCUAA	0.127 ± 0.051
CUUAUCCUCUCGUUCUACUGGGUUACCUAA	0.136 ± 0.021
CUUAUCCUCUGGAUCUACUGGGUUUACCUAA	0.107 ± 0.023
CUUAAGCCUCUGGAUCUACUGGGUUACCUAA	0.146 ± 0.043
CUUAACCUCUGGAUCUACUGGGUUACCUAAA	0.0972 ± 0.022
CUUAACCUCUCGAUCUACUGGGUAACCUAA	0.0796 ± 0.017
CUUAUCCUCUGCAUCUACUGGGUUAGCUAA	0.145 ± 0.054
CUUAAGGAGACCUACUACUGGGUUACACUAA	< 0.0001
CUUAUCCUCUGGAUCUACUGGGUUACGCUAA	0.174 ± 0.026
CUUAUCCUCUGGUUCUACUGGGAUACCUAA	0.188 ± 0.078
CUUAACAUCUGGAUCUACUGGGUUACCUAA	0.114 ± 0.019
CUUAUCCUCUGGAUCUACAGGGUUACCUAA	0.119 ± 0.016
CUUAAGGUCUGGAUCUACUGGGUUUACCUAA	0.0618 ± 0.011
CUUAAGGAGUGGAUCUACUGGGUCUACCUAA	0.00823 ± 0.0039
CUUAACCUCUGCAUCUACUGGGUUACCUAA	0.185 ± 0.036
